# Screens as filed in PubChem BioAssay.
# YB-1 expr inh = YB-1 expression inhibition; U2OS, qRT-PCR YB-1 vs CDIP delta delta Cp, 16 h; stronger effect = higher value; zero = DMSO, each unit about twofold; delta delta Cp (YB-1 minus CDIP) (concentration not given with the values); 30,000 tested, 0.37% active;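 active means delta delta Cp rounded down to an integer at or above 3, about 3 SD of DMSO wells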;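 further: higher means less YB-1 transcript or more CDIP transcript relative to DMSO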
# U2OS ROS induce = raises reactive oxygen species in U2OS cancer cells | U2OS ROS induction, H2DCF-DA fluorescence | ROS induction (% of piperlongumine), % at 10 µM | 46,000 tested, 2% active; in the data active means ROS induction above about 79%, passing the limit was not always enough; inconclusive means no clear call, values can overlap the other calls;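 further: 0% = DMSO vehicle median and 100% = reference compound median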
# * hit, by the source's call; u = inconclusive; x = no result shown. Most compounds without a hit are left out; they make up all but 2.1% or so of the library.
SMILES,YB-1 expr inh,U2OS ROS induce
O=C(O)CSc1c2c(nc3cc(C(=O)NC4CCCCCC4)ccc13)CCC2,x,2
COc1ccc([Si](C)(C)[C@@H]2[C@@H](CCn3cc([C@H](O)c4ccccc4)nn3)O[C@]3(C(=O)N(Cc4cccc(N5CCOC5=O)c4)c4ccccc43)[C@H]2C)cc1,-0.068,116*
CCN(CC(=O)Nc1ccc(C)c(C)c1)S(=O)(=O)c1ccc(C)cc1,x,-2
COc1cc2ccccc2cc1C(=O)Nc1ccc2c(c1)OCCO2,x,1
Cc1c(Cc2ccccc2)c(Cl)n2c(nc3ccccc32)c1C#N,x,164*
O=C(O)c1c(CNCCc2ccc(Cl)cc2)c2ccccc2n1Cc1ccccc1,x,-3
CC1CCN(C(=O)c2ccccc2Br)CC1,x,0
FC(F)(F)c1cccc(Nc2ncnc3sc4c(c23)CCC4)c1,x,116*
Cc1ccc(S(=O)(=O)N(C)C[C@H]2OCCCC[C@@H](C)Oc3ccc(NC(=O)Nc4ccc(C(F)(F)F)cc4)cc3C(=O)N([C@H](C)CO)C[C@@H]2C)cc1,0.086,22
COc1ccc(S(=O)(=O)N(C)C[C@H]2Oc3ccc(N(C)C)cc3CC(=O)N([C@H](C)CO)C[C@H]2C)cc1,-0.25,-6
C=CCN1C(=O)[C@]2(O[C@H](CCn3cc(CCO)nn3)[C@@H]([Si](C)(C)c3ccc(OC)cc3)[C@@H]2C)c2ccccc21,0.49,35
C[C@@H]1CN([C@H](C)CO)C(=O)CCCn2cc(nn2)CO[C@@H]1CN(C)S(=O)(=O)c1cccs1,-0.34,89*
Cc1ccc(S(=O)(=O)NC2=NCN(C)CN2)cc1,x,12
COc1ccc(C)cc1N(CC(=O)Nc1cccc(Cl)c1Cl)S(C)(=O)=O,x,85*
COc1ccc(NC(=O)Nc2ccc3c(c2)CC(=O)N([C@@H](C)CO)C[C@H](C)[C@H](CN(C)S(=O)(=O)c2ccc(F)cc2)O3)cc1,0.35,97*
N#Cc1c(-c2ccccc2Cl)c(C#N)c2nc3ccccc3n2c1N,x,70
CCOC(=O)c1cc(S(=O)(=O)N(CC)c2ccccc2)cn1C,x,-5
COc1ccc(OC)c(N(CC(=O)Nc2cccc(Cl)c2Cl)S(C)(=O)=O)c1,x,-7
C[C@H](CO)N1C[C@H](C)[C@@H](CN(C)Cc2ccncc2)Oc2c(NC(=O)CCCCCC(=O)Nc3ccccc3N)cccc2C1=O,0.2,5
[N-]=[N+]=NCc1ccccc1C[C@]1(C(=O)NCC(O)CO)N=C(c2ccc(OCCCO)cc2)O[C@H]1c1ccccc1 (stereo partly drawn),0.6,60
COc1ccccc1-c1cc(C(F)(F)F)nc(S(=O)(=O)CCCC(=O)N2CCOCC2)n1,x,90*
O=C(c1cc2c(=O)oc3ccccc3c2s1)N1CCN(c2cccc(C(F)(F)F)c2)CC1,x,-16
C[C@@H]1CN([C@H](C)CO)C(=O)Cc2cc(NS(=O)(=O)c3ccccc3)ccc2O[C@@H]1CN(C)S(=O)(=O)c1ccccc1,-0.11,13
Cc1ccc(N(CC(=O)c2ccccc2)CC(=O)c2ccc(Cl)cc2)cc1,x,5
COc1cc(C2C(C#N)=C(C)Nc3oc(C)nc32)ccc1OCCN1CCOCC1 (stereo not drawn),-0.63,116*
SMILES,YB-1 expr inh,U2OS ROS induce
COC(=O)c1c(C)oc2ccc(OCC#N)cc12,x,6
C[C@H](CO)N1C[C@H](C)[C@H](CN(C)Cc2ccc(-c3ccccc3)cc2)Oc2ccc(NC(=O)CCC(F)(F)F)cc2C1=O,-0.14,9
COc1cc2oc(-c3ccccc3)cc(=O)c2c(OC)c1OC,0.51,90*
Cc1nn2c3c(cnc2c1-c1ccccc1)C(=O)CC(C)(C)C3,x,26
COc1ccc(NC(=O)C(C)n2sc3ccccc3c2=O)cc1 (stereo not drawn),x,-8
O=C(Nc1nc2ccccc2s1)C1CC1,x,-7
CCOC(=O)C(C)n1cnc2c(cnn2-c2ccc(F)cc2)c1=O (stereo not drawn),x,-2
COCCOC(=O)N1C(=O)[C@@]2(c3cc(C#CCC(C(=O)OC)C(=O)OC)ccc31)[C@H](c1ccc(OCCO)cc1)N1[C@H](c3ccccc3)[C@H](c3ccccc3)OC(=O)[C@H]1[C@@H]2C(=O)N1CCN(c2ncccn2)CC1,0.11,112*
CCOC(=O)c1c(N)n[nH]c1C,x,4
c1ccc2sc(NC3=NCN(C4CCCCCC4)CN3)nc2c1,0.36,100*
O=C(NCc1ccco1)c1cnn2c(C(F)F)cc(-c3ccccc3)nc12,x,193*
C[C@H](CO)N1C[C@H](C)[C@H](CN(C)S(=O)(=O)c2cccs2)OCc2cn(nn2)CCCC1=O,-0.47,28
CCC(C(=O)NCc1cc(Br)ccc1OC)n1nc(C)n2c(cc3occc32)c1=O (stereo not drawn),x,-8
S=c1nn[nH]n1CCc1ccc(Cl)cc1,x,9
COCCOC(=O)N1C(=O)[C@@]2(c3ccccc31)[C@H](C(=O)N1CCN(c3ncccn3)CC1)[C@H]1C(=O)O[C@H](c3ccccc3)[C@H](c3ccccc3)N1[C@@H]2c1ccc(OCCO)cc1,0.12,105*
COc1ccc(NC(=O)N(C)C[C@@H]2Oc3ccc(NC(=O)NC(C)C)cc3CC(=O)N([C@H](C)CO)C[C@H]2C)cc1,-0.071,110*
CCOc1ccc(NC(=O)c2cc3ccccc3o2)cc1,x,13
COc1cc(-c2oc3cc(O)cc(O)c3c(=O)c2O[C@@H]2O[C@H](CO)[C@@H](O)[C@H](O)[C@H]2O)ccc1O[C@@H]1O[C@H](CO)[C@@H](O)[C@H](O)[C@H]1O,-0.92,-6
C[C@@H]1CCCCO[C@H](CN(C)C(=O)Nc2cccc3ccccc23)[C@@H](C)CN([C@H](C)CO)C(=O)c2cc(NS(=O)(=O)c3ccccc3)ccc2O1,-0.23,56
CNC(=O)/C(=C\c1ccc2c(c1)OCO2)NC(=O)c1ccco1,x,-1
Cc1noc(C)c1S(=O)(=O)Nc1ccc2c(c1)C(=O)N([C@H](C)CO)C[C@@H](C)[C@@H](CN(C)Cc1ccc(Cl)c(Cl)c1)O2,-0.044,101*
COc1cc2oc(-c3ccccc3)cc(=O)c2c(O)c1OC,-0.083,31
C[C@H]1CN([C@@H](C)CO)C(=O)c2cc(NS(=O)(=O)c3cccs3)ccc2O[C@H]1CN(C)Cc1ccc(Oc2ccccc2)cc1,-0.082,2
O=C(COC(=O)C1CC(O)CN1C(=O)Oc1ccccc1)c1ccc(-c2ccccc2)cc1 (stereo not drawn),x,-2
C[C@@H]1CCCCO[C@H](CN(C)C(=O)CCCN(C)C)[C@@H](C)CN([C@H](C)CO)C(=O)c2cc(NS(=O)(=O)c3ccc(Cl)cc3)ccc2O1,0.13,99*
SMILES,YB-1 expr inh,U2OS ROS induce
COc1ccccc1/C=C/C(=O)Nc1sc2c(c1C(N)=O)CCC2,x,-3
CCC(C(=O)NCc1ccccc1)n1c2ccccc2c2cn[nH]c(=O)c21 (stereo not drawn),x,-1
Cc1ccc(C(=O)CSc2nc(C)nc3sc(C)c(C)c23)cc1,x,119*
CCCNC(=O)[C@@]1(Sc2ccc(C)cc2)CC(=O)N(C2CCCCC2)[C@@H]1c1ccc(CO)cc1I,0.25,162*
O=S(=O)(Cc1ccccc1)NC1CCCCC1,x,2
O=C(O)c1ccccc1C(=O)NCc1ccccc1Cl,x,-13
C[C@H]1CN([C@@H](C)CO)C(=O)c2cc(NC(=O)CCC(F)(F)F)ccc2O[C@@H]1CN(C)Cc1ccc(-c2ccccc2)cc1,-0.6,82*
